According to ChEMBL document CHEMBL2218924, “A broad activity screen in support of a chemogenomic map for kinase signalling research and drug discovery” (Biochem J, 2013):

target: Ribosomal protein S6 kinase alpha-1 (Homo sapiens) (UniProt Q15418); conditions: at 1 µM
Sequence (Q15418 whole entry): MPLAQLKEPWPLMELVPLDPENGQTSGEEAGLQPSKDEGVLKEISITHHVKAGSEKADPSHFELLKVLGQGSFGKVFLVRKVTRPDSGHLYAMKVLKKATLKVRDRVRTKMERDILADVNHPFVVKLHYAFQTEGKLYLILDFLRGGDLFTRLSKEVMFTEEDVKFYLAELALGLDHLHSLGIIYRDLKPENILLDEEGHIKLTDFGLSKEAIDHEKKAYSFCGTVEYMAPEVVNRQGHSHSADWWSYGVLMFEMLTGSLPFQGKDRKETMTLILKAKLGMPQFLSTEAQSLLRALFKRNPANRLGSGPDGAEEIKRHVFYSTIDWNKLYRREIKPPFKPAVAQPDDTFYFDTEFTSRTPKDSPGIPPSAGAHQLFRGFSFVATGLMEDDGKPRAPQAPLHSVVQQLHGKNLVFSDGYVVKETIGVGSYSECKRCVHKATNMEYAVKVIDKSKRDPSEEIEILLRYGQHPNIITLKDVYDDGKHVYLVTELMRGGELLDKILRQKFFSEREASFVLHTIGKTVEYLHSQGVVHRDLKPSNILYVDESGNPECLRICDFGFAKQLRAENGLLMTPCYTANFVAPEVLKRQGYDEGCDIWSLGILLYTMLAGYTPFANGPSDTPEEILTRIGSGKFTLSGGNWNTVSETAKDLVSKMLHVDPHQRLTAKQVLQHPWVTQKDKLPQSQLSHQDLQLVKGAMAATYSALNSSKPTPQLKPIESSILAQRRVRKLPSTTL

| SMILES | residual activity [%] |
| --- | --- |
| O=C(Nc1ccc(Cl)cc1)c1ccccc1NCc1ccncc1 | 129 |
| O=C(O)/C=C/c1cc(Br)c(Br)c(Br)c1Br | 110 |
| Oc1cccc(-c2nc(N3CCOCC3)c3oc4ncccc4c3n2)c1 | 141 |
| Fc1ccc(-c2nc3n(c2-c2ccncc2)CCS3)cc1 | 73 |
| CC(C)(C)c1nc2c3ccc(F)cc3c3c(=O)[nH]ccc3c2[nH]1 | 65 |
| O=C(c1ccccc1)c1ccc(N2CCOCC2)cc1O | 96 |
| O=C1Cc2c([nH]c3ccc(Br)cc23)-c2ccccc2N1 | 78 |
| O=c1cc(N2CCOCC2)oc2c(-c3ccccc3)cccc12 | 138 |
| CC(C)[C@H](CO)Nc1nc(Nc2cc(N)cc(Cl)c2)c2ncn(C(C)C)c2n1 | 32 |
| O=S(=O)(c1cccc2cnccc12)N1CCCNCC1 | 84 |
| NCCNc1ncc(C(N)=O)c(Nc2cccc(C(F)(F)F)c2)n1 | 116 |

target: Ribosomal protein S6 kinase alpha-1 (Homo sapiens) (UniProt Q15418); conditions: at 10 µM

| SMILES | residual activity [%] |
| --- | --- |
| O=C(O)/C=C/c1cc(Br)c(Br)c(Br)c1Br | 89 |
| Oc1cccc(-c2nc(N3CCOCC3)c3oc4ncccc4c3n2)c1 | 98 |
| NC(=O)c1cccc(-c2cc(Nc3ccc(OC(F)(F)F)cc3)ncn2)c1 | 94 |
| Fc1ccc(-c2nc3n(c2-c2ccncc2)CCS3)cc1 | 81 |
| Nc1ncnc2c1cnn2-c1ccccc1 | 88 |
| CC(C)(C)c1nc2c3ccc(F)cc3c3c(=O)[nH]ccc3c2[nH]1 | 55 |
| O=C(c1ccccc1)c1ccc(N2CCOCC2)cc1O | 85 |
| O=C1Cc2c([nH]c3ccc(Br)cc23)-c2ccccc2N1 | 77 |
| CC(C)[C@H](CO)Nc1nc(Nc2cc(N)cc(Cl)c2)c2ncn(C(C)C)c2n1 | 6 |
| O=S(=O)(c1cccc2cnccc12)N1CCCNCC1 | 47 |
| NCCNc1ncc(C(N)=O)c(Nc2cccc(C(F)(F)F)c2)n1 | 59 |
| N#C/C(=C\c1ccc(O)c(O)c1)C(=O)NCc1ccccc1 | 102 |
| N#Cc1c(NC(=O)c2cccc3ccccc23)sc2c1CCCC2 | 94 |

target: Ribosomal protein S6 kinase alpha-3 (Homo sapiens) (UniProt P51812); conditions: at 1 µM
Sequence (P51812 whole entry): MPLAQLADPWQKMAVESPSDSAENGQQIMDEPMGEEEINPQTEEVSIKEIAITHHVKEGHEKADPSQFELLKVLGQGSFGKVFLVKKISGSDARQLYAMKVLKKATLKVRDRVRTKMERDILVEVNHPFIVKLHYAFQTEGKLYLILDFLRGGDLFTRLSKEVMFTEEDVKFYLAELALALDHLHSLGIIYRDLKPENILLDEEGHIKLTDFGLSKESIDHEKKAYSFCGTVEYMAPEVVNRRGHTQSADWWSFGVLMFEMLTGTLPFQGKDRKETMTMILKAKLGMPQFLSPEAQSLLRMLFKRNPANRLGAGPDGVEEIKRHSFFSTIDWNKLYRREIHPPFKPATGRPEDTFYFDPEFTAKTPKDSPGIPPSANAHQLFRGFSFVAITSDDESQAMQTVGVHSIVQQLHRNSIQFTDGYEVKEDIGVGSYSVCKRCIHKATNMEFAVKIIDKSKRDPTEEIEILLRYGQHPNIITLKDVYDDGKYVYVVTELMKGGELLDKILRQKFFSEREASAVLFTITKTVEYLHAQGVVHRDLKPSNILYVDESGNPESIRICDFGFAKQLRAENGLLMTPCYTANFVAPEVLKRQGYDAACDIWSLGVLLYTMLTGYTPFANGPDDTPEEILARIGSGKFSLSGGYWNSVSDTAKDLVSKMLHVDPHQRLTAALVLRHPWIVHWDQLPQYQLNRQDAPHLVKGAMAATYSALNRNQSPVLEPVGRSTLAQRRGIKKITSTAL

| SMILES | residual activity [%] |
| --- | --- |
| CCOC(=O)c1c(C)[nH]c(/C=C2\C(=O)Nc3ccccc32)c1C | 88 |
| NC(=O)c1ccc(-c2nc(-c3ccc4c(c3)OCCO4)c(-c3ccccn3)[nH]2)cc1 | 56 |
| Nc1nccc(-c2c(-c3ccc(F)cc3)ncn2C2CCNCC2)n1 | 54 |
| O=C1Nc2ccccc2/C1=C\c1c(Cl)[nH]c2ccccc12 | 60 |
| O=C(O)/C=C/c1cc(Br)c(Br)c(Br)c1Br | 59 |
| COc1ccc(-c2cnc3c(-c4ccsc4)cnn3c2)cc1 | 67 |
| CC(C)N(CCC(=O)c1ccc2ccccc2c1)Cc1ccccc1 | 54 |
| Oc1cccc(-c2nc(N3CCOCC3)c3oc4ncccc4c3n2)c1 | 70 |
| NC(=O)c1cccc(-c2cc(Nc3ccc(OC(F)(F)F)cc3)ncn2)c1 | 57 |
| Cn1sc(=O)n(Cc2ccccc2)c1=O | 49 |
| Fc1ccc(-c2nc3n(c2-c2ccncc2)CCS3)cc1 | 64 |
| COc1cc2ncnc(Nc3cccc(Cl)c3)c2cc1OC | 102 |
| O=C1Cc2c([nH]c3ccc([N+](=O)[O-])cc23)-c2ccccc2N1 | 56 |
| O=C(c1ccccc1)c1ccc(N2CCOCC2)cc1O | 45 |
| O=c1cc(N2CCOCC2)oc2c(-c3ccccc3)cccc12 | 69 |
| CCCCc1c(-c2ccc(O)cc2)[nH]c2nccnc12 | 42 |
| O=C(Nc1nc2ccccc2n1CCN1CCOCC1)c1cccc([N+](=O)[O-])c1 | 104 |
| N#C/C(=C\c1ccc(O)c(O)c1)C(=O)NCc1ccccc1 | 67 |
| N#Cc1c(NC(=O)c2cccc3ccccc23)sc2c1CCCC2 | 49 |
